Reference: PubChem BioAssay (NCI)
About 83,000 compounds went through this panel and 20% of them were active in at least one assay; those are over-represented in the sample as a whole.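 48-hour exposure, single concentration, 96-well plates; percent growth endpoint where 0 means no net growth. Active: below 10.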 A number with no mark means an inactive call. Activity calls are given as the source filed them.

test system: MALME-3M melanoma; assay: NCI-60 one-dose screen, 48 h (100 = growth as untreated, 0 = no growth, -100 = all killed); settings: 10 µM unless noted

Structure (SMILES) | growth
CC(=O)Nc1nc(C(=O)N2N=C(C)/C(=C/c3cccs3)C2=O)cs1 | 86%
COc1ccc(-c2nnc(COc3ccc(NC(=O)Nc4ccc(Cl)c(C(F)(F)F)c4)cc3F)o2)cc1 | -1.11% (active)
COc1ccc(OC)c(NC(=O)c2cc(S(=O)(=O)N3CCc4ccccc43)ccc2OC)c1 | 111%
CC(C)(C)c1cc(-c2nc3ccc(N4CCN(CCO)CC4)cc3[nH]2)cc(C(C)(C)C)c1O | -26.4% (active)
COc1cc2oc(-c3cccc(NC(=O)Nc4ccc5c(c4)OCO5)c3)cc(=O)c2c(OC)c1OC | 75.7%
COc1ccc(NC(=O)/N=c2\oc3c(OC)cccc3cc2-c2cc3ccccc3[nH]2)cc1 | 57.3%
CCN1C(=S)N(CC)C2Nn3c(s/c(=C4\C(=O)N(C)c5ccccc54)c3=O)=NC21 (stereo not drawn) | 51%
COc1ccc(/C=C2\Oc3cc(OCCN4CCCC4)ccc3C2=O)c(OC)c1 | 102%
COc1ccc(C2CC(c3cccs3)=NN2c2ccc(S(=O)(=O)NC(=O)NCc3cccc(OC)c3)cc2)cc1 (stereo not drawn) | 31.2%
O=C(Nc1cccc(C(F)(F)F)c1)Nc1ccc(OCc2nnc(-c3ccccc3)o2)c(F)c1 | 53.7%
NC(=O)c1c(NC(=O)c2ccc(OCC3CCCO3)cc2)sc2c1CCCC2 (stereo not drawn) | 82.4%
CC(C)(C)OC(=O)N1C/C(=C\c2cccs2)C(=O)/C(=C/c2cccs2)C1 | 95.8%
COc1ccc(-c2nnc(COc3ccc(NS(=O)(=O)c4ccc(OC)cc4)cc3F)o2)cc1 | 78.6%
COc1ccc(/C=C2\C(=O)N(C(=O)c3csc(NC(C)=O)n3)N=C2C)cc1 | 90.5%
NC(=O)c1c(NC(=O)c2ccc3c(c2)OCO3)sc2c1CCC(=O)C2 | -44% (active)
COc1ccc(OC)c(/C=C2\Oc3cc(OCCN4CCCC4)ccc3C2=O)c1 | 104%
CCCCNc1nnc(-c2cc(-c3cc4ccccc4o3)nn2-c2ccccc2)o1 | 93.1%
Nc1c(C(=O)Nc2cccc([N+](=O)[O-])c2)sc2nc3c(cc12)C(O)CCC3 (stereo not drawn) | 65.8%
O=c1oc2c([nH]c3ccc4ccccc4c32)c2ccccc12 | 115%
CCc1cccc(C)c1NC(=O)c1sc2nc3c(cc2c1N)C(=O)CCC3 | 45.1%

Structure (SMILES) | growth
C#CCN1C(=O)/C(=c2\sc3n(c2=O)C2C(NN=3)N(CC)C(=O)N2CC)c2ccccc21 (stereo not drawn) | 43.6%
OCc1c(-c2ccccc2)nc2sccn12 | 109%
C#CCN1C(=O)/C(=c2\sc3n(c2=O)NC2C(N=3)N(CC)C(=O)N2CC)c2ccccc21 (stereo not drawn) | 51.5%
CSc1nc(-c2cc3ccccc3o2)cc(-c2ccc(Cl)cc2)c1C#N | 89.3%
O=C1CCCCC=C1C[N+](=O)[O-] | 73.2%
CCCCCCCCCCCCCCCCCCOc1cccc(CCOP(=O)(O)OCC[N+](C)(C)C)c1 | 101%
CC[C@H](C)[C@@H]1NC(=O)[C@H]([C@@H](C)O)NC(=O)C(Cc2ccccc2)NC(=O)[C@@H]2CCCN2C(=O)C(C(C)C)NC(=O)C(Cc2ccccc2)NC(=O)CNC(=O)[C@@H]2CCCN2C1=O (stereo partly drawn) | 64%
COc1cc(C2C3=C(COC3=O)Nc3c2ccc2c3CCCC2)cc2c1OCO2 (stereo not drawn) | 92.1%
FC(F)(F)c1cccc(-n2nnc3cnc(Nc4ccc(N5CCCCC5)cc4)nc32)c1 | 41.6%
COc1cc(CCn2nnc3c(Nc4ccc(N5CCOCC5)cc4)ncnc32)cc(OC)c1 | 100%
Nc1c(C(=O)Nc2cccc(Cl)c2Cl)sc2nc3c(cc12)C(=O)CCC3 | 68.6%
COC(=O)c1ccc2nc(-c3cc4ccccc4n3C)n(CCCCOc3cc4c(cc3OC)C(=O)N3CCC[C@H]3C=N4)c2c1 | -80.1% (active)
O=Nc1c(-c2c(O)[nH]c3ccc([N+](=O)[O-])cc23)[nH]c2ccc(O)cc12 | 11.7%
Nc1nc(-c2cc3ccccc3o2)cc(=O)c(=O)[nH]1 | 94.3%
COc1cc(-c2n[nH]nc2-c2ccc3c(c2)OCCO3)cc(OC)c1OC | 69.7%
Nc1nc(Cl)c2c(ncn2Cc2ccc(CCl)cc2)n1 | 94.6%
Cc1cc(Nc2nc(-c3ccncc3)nc3ccccc23)n[nH]1 | 88.8%
O=C(Nc1cc(C(F)(F)F)cc(C(F)(F)F)c1)Nc1ccc(OCc2nnc(-c3ccc(Cl)cc3)o2)c(F)c1 | -3.82% (active)
CCN1C(=O)N(CC)C2Nn3c(s/c(=C\c4cccc(F)c4)c3=O)=NC21 (stereo not drawn) | 72.3%

test system: MDA-MB-231 breast; assay: as above; settings: 10 µM unless noted

Structure (SMILES) | growth
CC(=O)Nc1nc(C(=O)N2N=C(C)/C(=C/c3cccs3)C2=O)cs1 | 111%
COc1ccc(-c2nnc(COc3ccc(NC(=O)Nc4ccc(Cl)c(C(F)(F)F)c4)cc3F)o2)cc1 | -8.46% (active)
COc1ccc(OC)c(NC(=O)c2cc(S(=O)(=O)N3CCc4ccccc43)ccc2OC)c1 | 71.8%
CC(C)(C)c1cc(-c2nc3ccc(N4CCN(CCO)CC4)cc3[nH]2)cc(C(C)(C)C)c1O | 39.2%
COc1cc2oc(-c3cccc(NC(=O)Nc4ccc5c(c4)OCO5)c3)cc(=O)c2c(OC)c1OC | 61.3%
COc1ccc(NC(=O)/N=c2\oc3c(OC)cccc3cc2-c2cc3ccccc3[nH]2)cc1 | 36.3%
CCN1C(=S)N(CC)C2Nn3c(s/c(=C4\C(=O)N(C)c5ccccc54)c3=O)=NC21 (stereo not drawn) | 42.1%
COc1ccc(/C=C2\Oc3cc(OCCN4CCCC4)ccc3C2=O)c(OC)c1 | 88.7%
COc1ccc(C2CC(c3cccs3)=NN2c2ccc(S(=O)(=O)NC(=O)NCc3cccc(OC)c3)cc2)cc1 (stereo not drawn) | 113%
O=C(Nc1cccc(C(F)(F)F)c1)Nc1ccc(OCc2nnc(-c3ccccc3)o2)c(F)c1 | 42.9%
NC(=O)c1c(NC(=O)c2ccc(OCC3CCCO3)cc2)sc2c1CCCC2 (stereo not drawn) | 96.6%
CC(C)(C)OC(=O)N1C/C(=C\c2cccs2)C(=O)/C(=C/c2cccs2)C1 | 101%
COc1ccc(-c2nnc(COc3ccc(NS(=O)(=O)c4ccc(OC)cc4)cc3F)o2)cc1 | 82.7%
COc1ccc(/C=C2\C(=O)N(C(=O)c3csc(NC(C)=O)n3)N=C2C)cc1 | 105%
NC(=O)c1c(NC(=O)c2ccc3c(c2)OCO3)sc2c1CCC(=O)C2 | -20.5% (active)
COc1ccc(OC)c(/C=C2\Oc3cc(OCCN4CCCC4)ccc3C2=O)c1 | 84.6%
CCCCNc1nnc(-c2cc(-c3cc4ccccc4o3)nn2-c2ccccc2)o1 | 91.4%
Nc1c(C(=O)Nc2cccc([N+](=O)[O-])c2)sc2nc3c(cc12)C(O)CCC3 (stereo not drawn) | 65.5%
O=c1oc2c([nH]c3ccc4ccccc4c32)c2ccccc12 | 112%
CCc1cccc(C)c1NC(=O)c1sc2nc3c(cc2c1N)C(=O)CCC3 | 31%

Structure (SMILES) | growth
C#CCN1C(=O)/C(=c2\sc3n(c2=O)C2C(NN=3)N(CC)C(=O)N2CC)c2ccccc21 (stereo not drawn) | 21%
OCc1c(-c2ccccc2)nc2sccn12 | 109%
C#CCN1C(=O)/C(=c2\sc3n(c2=O)NC2C(N=3)N(CC)C(=O)N2CC)c2ccccc21 (stereo not drawn) | 69.9%
CSc1nc(-c2cc3ccccc3o2)cc(-c2ccc(Cl)cc2)c1C#N | 27.8%
O=C1CCCCC=C1C[N+](=O)[O-] | 107%
CCCCCCCCCCCCCCCCCCOc1cccc(CCOP(=O)(O)OCC[N+](C)(C)C)c1 | 95.5%
CC[C@H](C)[C@@H]1NC(=O)[C@H]([C@@H](C)O)NC(=O)C(Cc2ccccc2)NC(=O)[C@@H]2CCCN2C(=O)C(C(C)C)NC(=O)C(Cc2ccccc2)NC(=O)CNC(=O)[C@@H]2CCCN2C1=O (stereo partly drawn) | 26.4%
COc1cc(C2C3=C(COC3=O)Nc3c2ccc2c3CCCC2)cc2c1OCO2 (stereo not drawn) | 6.67% (active)
FC(F)(F)c1cccc(-n2nnc3cnc(Nc4ccc(N5CCCCC5)cc4)nc32)c1 | 58.7%
COc1cc(CCn2nnc3c(Nc4ccc(N5CCOCC5)cc4)ncnc32)cc(OC)c1 | 91.9%
Nc1c(C(=O)Nc2cccc(Cl)c2Cl)sc2nc3c(cc12)C(=O)CCC3 | 71.8%
COC(=O)c1ccc2nc(-c3cc4ccccc4n3C)n(CCCCOc3cc4c(cc3OC)C(=O)N3CCC[C@H]3C=N4)c2c1 | -14.7% (active)
O=Nc1c(-c2c(O)[nH]c3ccc([N+](=O)[O-])cc23)[nH]c2ccc(O)cc12 | 25.4%
Nc1nc(-c2cc3ccccc3o2)cc(=O)c(=O)[nH]1 | 98.3%
COc1cc(-c2n[nH]nc2-c2ccc3c(c2)OCCO3)cc(OC)c1OC | 33.3%
Nc1nc(Cl)c2c(ncn2Cc2ccc(CCl)cc2)n1 | 88.2%
Cc1cc(Nc2nc(-c3ccncc3)nc3ccccc23)n[nH]1 | 84.1%
O=C(Nc1cc(C(F)(F)F)cc(C(F)(F)F)c1)Nc1ccc(OCc2nnc(-c3ccc(Cl)cc3)o2)c(F)c1 | -17% (active)
CCN1C(=O)N(CC)C2Nn3c(s/c(=C\c4cccc(F)c4)c3=O)=NC21 (stereo not drawn) | 66.5%
